Test results published in the supplement of paper PMC7366291.
Where a name gives a salt, the structure may show the parent alone. ± gives the standard deviation of the averaged measurements.

System: Danio rerio Tg(wt1b:EGFP) embryo, pronephros
Experiment: fraction of imaged embryos annotated as normal kidney; higher = less nephrotoxic; extreme values may be limits of the assay
Conditions: 25 µM; exposure: 24-48 hpf
Procedure, shortened: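 The read-out is the proportion of embryos in each treatment manually annotated as normal-kidney. Exposure ran from 24 to 48 hpf at 28.5°C in 12-well plates, using dechorionated Tg(wt1b:EGFP) zebrafish embryos in 5 mM HEPES-buffered E3 with 0.003% PTU, 0.5% DMSO and 25 μM compound. For imaging, larvae were anaesthetised with tricaine, positioned dorsally in agarose-filled 96-well plates and captured by widefield fluorescence (470 nm, 10 z-slices), with scoring done on maximum projections.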

| Structure (SMILES) | fraction of imaged embryos annotated as normal kidney |
| --- | --- |
| CNCCCC12CCC(c3ccccc31)c1ccccc12 [Maprotiline hydrochloride] | 0.909 |
| CCCCOc1ccc(C(=O)CCN2CCCCC2)cc1 [Dyclonine hydrochloride] | 0.833 |
| Cn1c(=O)c2c(ncn2CCO)n(C)c1=O [Etofylline] | 0.917 |
| Nc1ccc(C(=O)NCC(=O)O)cc1 [Aminohippuric acid] | 0.917 |
| CCCc1cc(C(N)=S)ccn1 [Prothionamide] | 0.917 |
| O=C1[C@H]2CCCC[C@H]2C(=O)N1CCCCN1CCN(c2nsc3ccccc23)CC1 [Perospirone] | 1 |
| Nc1ccc(S(=O)(=O)NC(=O)c2ccccc2)cc1 [Sulfabenzamide] | 0.667 |

System: Danio rerio Tg(wt1b:EGFP) embryo, pronephros
Experiment: pronephric angle neck segment to proximal convoluted tubule (mean of left and right), fold change vs DMSO control; higher = larger pronephric angle
Conditions: 25 µM; exposure: 24-48 hpf
Procedure, shortened: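 In HEPES-buffered E3 with 0.003% PTU and 0.5% DMSO, dechorionated Tg(wt1b:EGFP) zebrafish embryos were exposed to 25 μM compound from 24 to 48 hpf at 28.5°C. Pronephroi were then imaged dorsally at 470 nm in 10 z-slices, in 96-well plates filled with agarose. On maximum projections, a Fiji macro turned 16 manually placed reference points into distances and angles, and values more than 2 SD from the feature mean were excluded. Features are fold changes relative to the mean of DMSO-treated embryos from the same day.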

| Structure (SMILES) | pronephric angle neck segment |
| --- | --- |
| Cc1cccc(C)c1OCC(C)N (centres undefined) [Mexiletine hydrochloride] | 0.98 ± 0.041 |
| CCCOc1ccccc1-c1nc2[nH]nnc2c(=O)[nH]1 [Zaprinast] | 1.08 ± 0.12 |
| CN(C)CCCN1c2ccccc2Sc2ccccc21 [Promazine hydrochloride] | 0.962 ± 0.047 |
| CCCCC(=O)N(Cc1ccc(-c2ccccc2-c2nnn[nH]2)cc1)[C@H](C(=O)O)C(C)C [Valsartan] | 0.991 ± 0.021 |
| OCCN1CCN(CCCN2c3ccccc3Sc3ccc(C(F)(F)F)cc32)CC1 [Fluphenazine dihydrochloride] | 0.932 ± 0.013 |
| CC(C)C(=O)OCC(=O)[C@@]12O[C@H](C3CCCCC3)O[C@@H]1C[C@H]1[C@@H]3CCC4=CC(=O)C=C[C@]4(C)[C@H]3[C@@H](O)C[C@@]12C [Ciclesonide] | 1.06 ± 0.066 |
| Nc1ccc(C(=O)O)c(O)c1 [4-aminosalicylic acid] | 0.995 ± 0.018 |
| N=C(N=C(N)N)N1CCOCC1 [Moroxidine hydrochloride] | 0.903 ± 0.039 |
| CC1(C)S[C@@H]2[C@H](NC(=O)[C@H](N)c3ccccc3)C(=O)N2[C@H]1C(=O)O [Ampicillin trihydrate] | 1.03 ± 0.025 |
| NCCCC[C@H](N[C@@H](CCc1ccccc1)C(=O)O)C(=O)N1CCC[C@H]1C(=O)O [Lisinopril] | 1.02 ± 0.032 |
| CNC[C@H](O)[C@@H](O)[C@H](O)[C@H](O)CO [Meglumine] | 1.006 ± 0.0029 |
| Cc1cc(NS(=O)(=O)c2ccc(N)cc2)no1 [Sulfamethoxazole] | 0.9977 ± 0.0021 |
| Nc1nc2c(ncn2COC(CO)CO)c(=O)[nH]1 [Ganciclovir] | 0.998 ± 0.018 |
| Oc1ncnc2[nH]ncc12 [Allopurinol] | 0.9723 ± 0.0072 |
| CN1CCC(=C2c3ccccc3CCc3cccnc32)CC1 [Azatadine maleate] | 0.99 ± 0.037 |
| CC(C)(C)NC(=O)[C@@H]1C[C@@H]2CCCC[C@@H]2CN1C[C@@H](O)[C@H](Cc1ccccc1)NC(=O)[C@H](CC(N)=O)NC(=O)c1ccc2ccccc2n1 [Saquinavir mesylate] | 0.977 ± 0.016 |
| NC[C@H]1O[C@H](O[C@H]2[C@H](O[C@@H]3O[C@H](CO)[C@@H](O)[C@H]3O)[C@@H](O)[C@H](N)C[C@@H]2N)[C@H](N)[C@@H](O)[C@@H]1O [Ribostamycin sulfate salt] | 1.06 ± 0.061 |
| Cc1cc(CC(=O)O)n(C)c1C(=O)c1ccc(Cl)cc1 [Zomepirac sodium salt] | 1.23 ± 0.062 |
| CCSc1ccc2c(c1)N(CCCN1CCN(C)CC1)c1ccccc1S2 [Thiethylperazine dimalate] | 0.9766 ± 0.0079 |
| CCCc1nc2c(C)cc(-c3nc4ccccc4n3C)cc2n1Cc1ccc(-c2ccccc2C(=O)O)cc1 [Telmisartan] | 1.16 ± 0.046 |
| CNCCc1ccccn1 [Betahistine mesylate] | 0.9697 ± 0.0079 |
| CCOC(=O)[C@H](CCc1ccccc1)N[C@@H](C)C(=O)N1[C@H](C(=O)O)C[C@@H]2CCC[C@@H]21 [Ramipril] | 1.037 ± 0.0046 |
| CC[N+](C)(C)Cc1ccccc1Br [Bretylium tosylate] | 0.982 ± 0.028 |
| Cc1ccc(C(=O)c2ccc(CC(=O)O)n2C)cc1 [Tolmetin sodium salt dihydrate] | 1 ± 0.075 |
| CN(c1nccc(=O)[nH]1)C1CCN(c2nc3ccccc3n2Cc2ccc(F)cc2)CC1 [Mizolastine] | 0.937 ± 0.015 |
| COc1ccc(C(=O)NCc2ccc(OCCN(C)C)cc2)cc1OC [Itopride] | 1.06 ± 0.055 |
| NC[C@@H]1O[C@H](O[C@H]2[C@@H](O)[C@H](O[C@@H]3[C@@H](O)[C@H](N)C[C@H](N)[C@H]3O[C@H]3O[C@H](CO)[C@@H](O)[C@H](O)[C@H]3N)O[C@@H]2CO)[C@H](N)[C@@H](O)[C@@H]1O [Paromomycin sulfate] | 0.99 ± 0.051 |
